Measured values reported in ChEMBL document CHEMBL1157539, “Thousands of chemical starting points for antimalarial lead identification” (Nature, 2010).

Columns and labels:
Assay type in all cases: functional
[1] = tested on: Plasmodium falciparum; test: GSK_TCMDC: Inhibition of Plasmodium falciparum 3D7 in whole red blood cells, using parasite LDH activity as an index of growth. Test compounds present at 2uM
[2] = tested on: Plasmodium falciparum; test: GSK_TCMDC: Inhibition of Plasmodium falciparum Dd2 in whole red blood cells, using parasite LDH activity as an index of growth. Test compounds present at 2uM
[3] = tested on: HepG2; test: GSK_TCMDC: Percent inhibition of human HepG2 cell line. Test compounds present at 10uM.

Row | Structure (SMILES) | Inhibition [1] | Inhibition [2] | Inhibition [3]
1 | CCc1ccc(CN2CCC(C(=O)Nc3ccc(-c4nc5ccccc5[nH]4)cc3)CC2)o1 | 99% | 94% | 29%
2 | COc1ccccc1NC(=O)Nc1cccc(-c2ccc(-c3nc4cccc(C)c4[nH]3)s2)c1 | 100% | 46% | 19%
3 | CN(C)CCNCc1cccc(-c2ccc3c(Nc4cc(O)c(Cl)cc4F)ccnc3c2)c1 | 99% | 59% | 6%
4 | CCN(CC)CCN(Cc1ccc(-c2ccc(C(F)(F)F)cc2)cc1)C(=O)Cn1c(CCc2c(F)ccc(F)c2F)nc(=O)c2ccccc21.O=C(O)C(O)C(O)C(=O)O | 98% | 62% | 44%
5 | O=C(NC1CC1)c1cnc(N2CCCC(c3ccccc3)C2)c(Cl)c1.O=C(O)C(F)(F)F (stereo unspecified) | 95% | 94% | 6%
6 | Cl.N=c1n(Cc2ccccc2)c2ccccc2n1CC(O)c1ccc(Cl)cc1 (stereo unspecified) | 96% | 75% | 26%
7 | CCOC(=O)/C(=N\OC(C(=O)OC(C)(C)C)c1ccccc1)c1csc(NC(c2ccccc2)(c2ccccc2)c2ccccc2)n1 (stereo unspecified) | 89% | 68% | 14%
8 | CCCNCc1ccc(-c2ccc(CN(CCOC)C(=O)c3cccc(C#N)c3)cc2)nc1.O=C(O)C(F)(F)F | 84% | 14% | 0%
9 | COc1ccccc1-c1cccc(CNC2CCN(CC3Cn4c(=O)ccc5ccc(F)c3c54)CC2)c1.O=C(O)C(F)(F)F (stereo unspecified) | 91% | 0% | 30%
10 | O=C(O)C(F)(F)F.O=C1CCCN1CCCNCc1ccc(-c2cccc(-c3nc4ccccc4[nH]3)c2)cc1 | 96% | 0% | 19%
11 | Cn1cc(CN2CCCC(COC(c3ccc(F)cc3)c3ccc(F)cc3)C2)cn1 (stereo unspecified) | 98% | 100% | 15%
12 | Cl.Clc1ccc2c(NCCc3ccccc3)ccnc2c1 | 93% | 99% | 31%
13 | COc1ccc(CCNCCCCCCNCCc2ccc(Cl)cc2)c(Cl)c1OC.Cl | 100% | 4% | 88%
14 | COc1ccc(CN2CCCN(Cc3cccc(NC(=O)c4ccc5ccccc5c4)c3)CC2)cc1.O=C(O)C(F)(F)F | 93% | 11% | 27%
15 | FC(F)(F)c1cccc(Nc2nc(-n3ccnc3)nc(-n3ccnc3)n2)c1 | 97% | 9% | 5%
16 | Cc1cccc(NC(=O)c2cnc(N3CCN(c4ccncc4)CC3)c(Cl)c2)c1.O=C(O)C(F)(F)F | 100% | 54% | 36%
17 | Cc1ccc(O)cc1Nc1ccnc2ccc(-c3csc(CNCCN4CCOCC4)n3)cc12 | 100% | 97% | 0%
18 | C(=N\Nc1nccc2sc(-c3ccccc3)cc12)/c1cccnc1 | 97% | 10% | 0%
19 | CC(C)C(C(=O)n1ncc2c3c(N)nc(N)nc3ccc21)C(C)C | 98% | 8% | 67%
20 | Clc1ccc(-c2cc3c(NCc4ccncc4)nccc3s2)cc1 | 98% | 8% | 26%
21 | N=C(N)Nc1ccc(C(=O)O)c(O)c1 | 94% | 1% | 0%

Row | Structure (SMILES) | Inhibition [1] | Inhibition [2] | Inhibition [3]
22 | Cc1nc(N)nc(N)c1CCCOc1ccccc1Cl | 98% | 5% | 40%
23 | COc1ccc(CNC2Cc3ccccc3C2)cc1-c1ccc(S(=O)(=O)NCCN2CCCC2)s1.O=C(O)C(F)(F)F | 100% | 100% | 89%
24 | CS(=O)(=O)NCCCNCc1ccc(-c2ccc(-c3nc4cc(F)ccc4[nH]3)s2)cc1.O=C(O)C(F)(F)F | 95% | 30% | 23%
25 | C=CCn1c(Sc2ccc(C#N)c([N+](=O)[O-])c2)nnc1-c1ccc(OC)cc1 | 96% | 74% | 0%
26 | C=Cc1ccc(-c2c(C)[nH]c(C)c(Br)c2=O)cc1 | 98% | 96% | 0%
27 | COc1ccc2nccc([C@@H](O)CN3CCC(NCc4ccc5nc[nH]c(=O)c5c4)CC3)c2c1.O=C(O)C(=O)O | 99% | 4% | 12%
28 | COc1ccc(Nc2nccc(NCC(O)c3ccc(C(F)(F)F)cc3)n2)cc1 (stereo unspecified) | 98% | 54% | 6%
29 | Cc1ccccc1C1CCN(C2CCC(NC(=O)c3ccc(-c4cccc(C(F)(F)F)c4)o3)CC2)CC1 (stereo unspecified) | 99% | 100% | 56%
30 | COc1ccccc1C1CCN(C2CCC(NC(=O)/C=C/c3ccc(C(F)(F)F)cc3)CC2)CC1 (stereo unspecified) | 88% | 7% | 57%
31 | Cn1cnc(CCNC(=O)c2cccc(-c3csc(-c4nc5ccccc5[nH]4)c3)c2)c1 | 100% | 26% | 33%
32 | O=C(Nc1ccc(-c2nc3ccccc3[nH]2)cc1)c1cnc(Cl)c(Cl)c1 | 100% | 95% | 11%
33 | Cn1c(NC(=O)c2ccc(CNC(=O)c3ccc(O)c(-c4ccc(Cl)c(Cl)c4)c3)cc2)nc2ccccc21 | 94% | 74% | 20%
34 | O=C(NC1CCC(N2CCC(O)(c3ccc(F)cc3)CC2)CC1)c1cc2ccccc2[nH]1 (stereo unspecified) | 94% | 8% | 9%
35 | CC(CN1CCN(C)CC1)C(=O)Nc1ccc(-c2cccc(-c3nc4cc(F)ccc4[nH]3)c2)cc1 (stereo unspecified) | 100% | 99% | 8%
36 | O=C(NC1CCN(Cc2ccccc2)CC1)c1ccc(-c2nc3cc(F)c(F)cc3[nH]2)s1 | 100% | 97% | 6%
37 | CCOC(=O)c1ccc(NCc2ccccn2)cc1 | 99% | 0% | 0%
38 | CCC(C)NS(=O)(=O)c1ccc2nc(Nc3ccc(C)c(Cl)c3)n([C@H](C)C(C)(C)C)c2c1 (stereo partly specified) | 98% | 100% | 8%
39 | COc1ccc2ncc(Cl)c([C@@H](O)CN3CCC(NCc4cc5c(cn4)OCCO5)CC3)c2c1.Cl | 100% | 100% | 8%
40 | Cc1cccc2nc(-c3ccc(-c4ccc(C(=O)NCCN5CCCC5)cc4)cc3)[nH]c12 | 100% | 77% | 25%
41 | Cc1ccc(Nc2nc(-c3ccccn3)cs2)nc1 | 94% | 97% | 60%
42 | O=C(Nc1cccc(CN2CCCN(Cc3cccnc3)CC2)c1)c1cc2ccccc2s1.O=C(O)C(F)(F)F | 92% | 28% | 15%

Row | Structure (SMILES) | Inhibition [1] | Inhibition [2] | Inhibition [3]
43 | CC(C)(C)c1ccc(CNC(=O)COc2ccc(-c3nnc(-c4cccc([N+](=O)[O-])c4)o3)cc2[N+](=O)[O-])cc1 | 93% | 25% | 10%
44 | CCCCCCn1c(Sc2ccc(C#N)c([N+](=O)[O-])c2)nnc1-c1ccc(OC)cc1 | 95% | 51% | 19%
45 | OC(CNCc1ccccc1Oc1ccccc1)c1cc(Br)cs1 (stereo unspecified) | 94% | 79% | 0%
46 | CNC(=O)CSc1nnc(-c2ccc(C)cc2)c(-c2ccc(C)cc2)n1 | 94% | 49% | 2%
47 | COc1ccc2nccc([C@@H](O)CN3CCC(NCc4cc5ccc(C#N)cc5[nH]4)CC3)c2c1.O=C(O)C(=O)O | 100% | 39% | 31%
48 | CC(=O)Nc1cccc(CNCc2ccc(-c3cnc(N4CCCC(c5ccccc5)C4)nc3)cc2)c1.O=CO (stereo unspecified) | 84% | 22% | 16%
49 | O=C(/C=C/c1ccc(Cl)c(Cl)c1)NCCCCCN1CCCN(C(=O)Nc2ccc(OC(F)F)cc2)CC1 | 99% | 0% | 39%
50 | CCCCCCN(CCCCCC)CC(O)c1c(OC)ccc2ccccc12.Cl (stereo unspecified) | 100% | 100% | 18%
51 | C=CCn1cc(C2CCN(CCCCNC(=O)c3sc(-c4ccc(C(F)(F)F)cc4)nc3CO)CC2)c2cc(OC)ccc21 | 91% | 4% | 40%
52 | CCCCNc1nccc2ccc(-c3ccncc3)cc12 | 93% | 1% | 6%
53 | CCOc1ccc(-c2nonc2NC(=O)c2ccc(OC)cc2)cc1OCC | 98% | 77% | 0%
54 | Cc1ccccc1C1CCN(C2CCC(NC(=O)/C=C/c3ccc(C(F)(F)F)cc3F)CC2)CC1 (stereo unspecified) | 99% | 58% | 72%
55 | CO/C(=C\C=C\c1cc2cc(Cl)c(Cl)cc2[nH]1)C(=O)NCCCN1CCN(c2cccc(CCCO)c2)CC1 | 90% | 36% | 66%
56 | COc1ccc(Nc2ncc3c(-c4ccc(NC(=O)c5cccc(C(F)(F)F)c5)cc4)c[nH]c3n2)cc1OC | 89% | 30% | 26%
57 | Cc1ccccc1C1CCN(C2CCC(NC(=O)c3ccc(-c4ccccc4F)o3)CC2)CC1 (stereo unspecified) | 99% | 66% | 42%
58 | NC(=O)c1cccc(CN2Cc3ccccc3OC3(CCN(Cc4c[nH]c5cnccc45)CC3)C2)c1.O=C(O)C(F)(F)F | 94% | 2% | 9%
59 | CCc1ccc(C2CCN(CCCCNC(=O)c3ccc(-c4ccc(Cl)cc4)cc3)CC2)c(O)c1 | 100% | 99% | 48%
60 | CS(=O)(=O)c1cccc(-c2cnc(N)c3cc(-c4ccc5c(c4)OCO5)ccc23)c1.O=CO | 91% | 23% | 37%
61 | CN=C(S)NN=C(C)c1ccccn1 | 98% | 99% | 64%
62 | CNC(=O)COc1cc(C)c(C2CCN(CCCCNC(=O)c3ccc(-c4ccc(C(F)(F)F)cc4)cc3)CC2)cc1C | 100% | 72% | 38%
